VACV mCherry inh: inhibitors of vaccinia virus infection (mCherry reporter signal); 310,000 compounds, 0.63% hits; Vaccinia virus mCherry reporter infection, fluorescence; Potency, µM (titrated, usually from 36.5 µM), for the others: top-dose activity change, negative = inhibition, usual class: inhibitors; AID 720579; calls by dose curve; tested in A549 cells; also: nearly all actives have a fitted effect of over 35% in size
Vaccinia Venus: inhibitors of vaccinia virus (Venus reporter); Vaccinia virus Venus reporter expression, fluorescence; Potency, µM (doses to about 36.5 µM), inactives show at the top dose activity change, negative = inhibition, usual class: inhibitors; 330,000 compounds, 0.46% hits; calls by dose curve; tested in A549 cells; also: nearly all actives have a fitted effect of over 30% in size
MARV entry inh: Marburg virus entry inhibition; 300,000 compounds, 1.8% hits; Marburg virus pseudotyped entry inhibition, cell reporter; AID 540276; Potency, µM (highest dose often 37.8 µM), for the others: at the top dose activity change, negative = inhibition, hits mostly inhibitors; calls by dose curve; tested in HEK293 cells
Sm TGR inh: inhibitors of Schistosoma mansoni thioredoxin glutathione reductase. AID 485364. Potency, µM (titrated, usually from 114 µM), without a hit: at the top dose activity change, negative = inhibition, most hits filed as inhibitors. purified TGR, DTNB reduction, TNB absorbance 405 nm. 360,000 compounds, 3% hits. Q962Y6; active = well fitted inhibition curve with a large enough effect; inconclusive = small, poorly fitted or top-dose-only effect; inactive = no such curve, though single readings can be large or run the other way; also: nearly all actives have a fitted effect of over 60% in size
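First, TGR (20 nM dispensed) and NADPH were mixed with compound. Second, a 15 min room-temperature incubation followed. Third, further NADPH and then DTNB were added to start the reaction. Finally, TNB absorbance was monitored kinetically.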
Lassa entry inh: blocks Lassa virus binding to or entry into cells; Lassa virus pseudotype entry inhibition, cell reporter; Potency, µM (top dose mostly 37.9 µM), without a hit: at the highest dose activity change, negative = inhibition, actives largely listed as inhibitors; 300,000 compounds, 1.2% hits; calls by dose curve; tested in HEK293 cells; also: nearly all actives have a fitted effect of over 50% in size
FMDV antiviral: antivirals against foot and mouth disease virus; 410,000 compounds, 1.2% hits; Potency, µM (titrated, usually from 57.9 µM), for the others: at the highest dose activity change, negative = inhibition, hits mostly inhibitors; FMDV antiviral cell-based qHTS; calls by dose curve; tested in HEK293T cells; also: read-out not given here; nearly all actives have a fitted effect of over 45% in size
* marks the source's active call; other numbers are inactive results; i = inactive; ? = inconclusive; · = not tested or not shown; [ ] = dose if it differs, or a comment. Rows were chosen to be rich in hits. Some 5.4% of all compounds tested hit in one or more screens of this group. % is scaled to controls: 0 for no effect and ±100 for the full control effect; potency is read from the fitted curve at half-maximal effect.

SMILES | VACV mCherry inh | Vaccinia Venus | MARV entry inh | Sm TGR inh | Lassa entry inh | FMDV antiviral
COc1cc(CN2CCN(C(=O)c3cccc4ccccc34)CC2)cc(OC)c1O | · | · | · | 6.31µM* | · | -8.3%
Cc1nn(-c2ccc(N3CCCCC3)nn2)c(C)c1CCC(=O)NCc1ccc(Cl)cc1 | -21.3% | -12.3% | · | 1.3% | ? | 0.0%
S=C(c1ccc(-c2ccc(Cl)c(Cl)c2)o1)N1CCOCC1 | -23.5% | -11.2% | -21.7% | 44.7µM* | ? | ·
CCOC(=O)CSc1nnc(-c2ccco2)n1-c1ccc(C)cc1 | · | · | 4.5% | ? | 9.9% | -12.6%
COCCCNC(=O)CC1C[C@H](C(=O)N2CCCCC2)[C@@]2(CCc3ccccc3)c3[nH]c4ccc(OC)cc4c3CCN2C1=O (some centres not stated) | -23.7% | -14.5% | 1.2% | · | · | 7.1%
CCn1nc(C)c(Br)c1C(=O)Sc1ccccc1Cl | i[7.34 µM] | -3.4%[7.34 µM] | -9.9%[46.1 µM] | 8.91µM* | 2.6% | 22.4µM*
CCOC(=O)[C@]12Cc3cc(C)ccc3[C@H]1N(CCC(=O)OC)C(=O)c1cc(OC)ccc12 | ? | ? | · | · | · | 31.6µM*
O=C1C(Cl)=C(N2CCCC2)C(=O)N1c1ccc(F)cc1 | -0.1% | -8.1% | 1.8% | 50.1µM* | 8.5% | 55.1%
COc1ccc(CCNC(=O)CCn2c(=O)c3ccccc3n(Cc3ccccc3F)c2=O)cc1OC | 11.5% | 0.7% | -2.4%[46.1 µM] | -6.2% | -14.9%[46.1 µM] | ?
O=C(O)c1cccc(NS(=O)(=O)c2ccc3c(c2)OCCCO3)c1 | -12.9% | -16.5% | 3.1%[46.1 µM] | 1.5% | -5.0%[46.1 µM] | 6.9%
S=C1SCN(Cc2ccccn2)CN1Cc1ccco1 | i | -10.4% | 9.2µM* | -9.8% | 13.5%[14.3 µM] | -18.7%
CCOC(=O)N1CCN(C(=O)Nc2sc3nc4n(c(=O)c3c2C)CCC(C)CC4)CC1 (configuration not stated) | -6.1% | 0.0% | -1.8% | 2.82µM* | 5.5% | ·
Cc1cc(C(=O)Nc2ccccc2-c2nc(CNC(=O)C3COc4ccccc4O3)c(C)o2)c(C)o1 (configuration not stated) | -0.7% | 16.8% | · | · | · | 9.0%
CCc1ccc(C(=O)c2cn(CC(=O)Nc3ccc(F)cc3)c3ccc(OC)cc3c2=O)cc1 | -14.1% | -7.7% | -0.2%[46.1 µM] | 6.4% | 6.4%[46.1 µM] | -25.3%
COC(=O)c1cc(C)nc2c1C(=O)C(=O)C=C2N1CCOCC1 | ? | 4.47µM* | ? | ? | ? | 3.55µM*
Cc1ccccc1-c1nc(CS(=O)CC(=O)N2CCN(c3cc(Cl)ccc3C)CC2)c(C)o1 (configuration not stated) | ? | ? | -29.9%[46.1 µM] | -26.0% | 9.1%[46.1 µM] | ?
O=C(NCc1ccco1)C1CCN(C(=O)c2ccc(Cl)cc2)CC1 | · | · | · | -10.8% | · | -22.2%
CCCCN(CCCC)CCNC(=O)CSCc1ccc(C)cc1 | -15.1% | -16.4% | 7.08µM* | -4.4% | -11.1%[46.1 µM] | ?
O=C(CCl)Nc1ccccc1Sc1ccccc1 | -14.7% | -7.6% | ? | ? | ? | ?
CCn1c(=O)cc(OCC(=O)N2CCCCCC2)c2ccccc21 | · | · | -2.0% | 0.3% | -10.2% | -13.1%
COc1cc(C(c2nnnn2C2CCCC2)N2CCc3ccccc3C2)ccc1O (configuration not stated) | -14.1% | -18.4% | -5.1% | ? | -9.8% | -13.6%
Cc1ccc(NC(=O)C2C3CCCCC32)cc1[N+](=O)[O-] (configuration not stated) | · | · | · | -9.3% | · | 49.3%
CCOc1cc(CN2CCC(CO)(Cc3cccc(C(F)(F)F)c3)CC2)ccc1OC | -4.3% | -20.6% | 4.47µM* | 4.3% | -22.2%[46.1 µM] | -6.5%
Cc1cccc(N(C)c2nc3ccccc3c3nnc(C)n23)c1 | -11.3% | -2.7% | · | 7.6% | 17.3%[46.1 µM] | -7.6%
COc1ccccc1NC(=O)Nc1nc(CC(=O)N2CCN(c3ccccc3OC)CC2)cs1 | ? | ? | ? | 3.5% | ? | 28.2µM*
SMILES | VACV mCherry inh | Vaccinia Venus | MARV entry inh | Sm TGR inh | Lassa entry inh | FMDV antiviral
COc1cccc(-c2nc(CS(=O)(=O)CC(=O)NC3CCCC3)c(C)o2)c1 | -19.8% | -18.3% | ? | 44.7µM* | 3.8%[46.1 µM] | ?
O=C(CC1C(=O)N(c2ccccc2)C(=O)N1Cc1ccc(F)cc1)Nc1cccc(F)c1 (configuration not stated) | -1.2% | -5.5% | · | -26.4% | -26.5%[46.1 µM] | 3.9%
CCOC(=O)c1nnn(-c2nn3nnnc3c3ccccc23)c1C | 8.91µM* | ? | 17.4% | -11.7% | 0.8% | -21.1%
CCC(C)(C)n1nnnc1CN1CCN(C(c2ccccc2)c2ccccc2)CC1 | · | · | -29.7% | -6.7% | 13µM* | ?
O=C(COc1ccc(F)cc1)Nc1nc(-c2ccccn2)cs1 | -28.5% | -12.3% | -5.6% | -29.0% | 5.5% | -16.4%
CCOc1ccc(N2C(=O)CC(NC3CCCCNC3=O)C2=O)cc1 (configuration not stated) | · | 10.3% | ? | 22.4µM* | 20.8% | -3.7%
Cc1ccc(N(CC(O)COCc2ccco2)S(=O)(=O)c2ccc(C)cc2)cc1 (configuration not stated) | · | · | -22.4% | 8.91µM* | -8.5% | -24.9%
CCOC(=O)c1c(C)c(C(=O)NCCc2ccc(OC)cc2)c(C)n1CC | -5.3% | 3.9% | -25.8%[46.1 µM] | 22.4µM* | · | -17.4%
Cn1c(=O)c2c(ncn2CCN(CCO)Cc2ccccc2)n(C)c1=O | · | · | -3.7% | 44.7µM* | -8.4% | 4.6%
Cc1ccc(S(=O)(=O)c2nc(C(C)(C)C)oc2N2CCOCC2)cc1 | · | · | -13.3% | 1.12µM* | -10.6% | -8.6%
Cc1ccccc1-c1nc(CS(=O)CC(=O)NCCCN(C)c2ccccc2)c(C)o1 (configuration not stated) | · | · | ? | -27.8% | -6.4% | ?
Cc1ccc(OCCSc2nc3ccccc3n2CC(=O)N2CCOCC2)c(C)c1 | -8.5% | -13.7% | 5.3%[46.1 µM] | -21.1% | 6.4%[46.1 µM] | -12.8%
COc1ccc(NC(=O)Cn2c(=O)oc3cc(S(=O)(=O)N4CCC(C)CC4)ccc32)c(OC)c1 | -18.4% | -18.1% | ? | 0.2% | 7.5%[46.1 µM] | ?
Cc1ccc(-c2nc(CSCC(=O)N3CCN(C(=O)c4ccco4)CC3)c(C)o2)cc1 | -21.1% | -16.4% | -0.2% | 39.8µM* | · | ?
C=CCN1c2ccccc2[C@]23C[C@@H](C(=O)OC)N(C(=O)Nc4ccc(C(F)(F)F)cc4)C2=NC(C(=O)OC)=C(C(=O)OC)[C@H]13 | · | · | 17.5%[14.2 µM] | · | · | ·
Cc1onc(-c2c(F)cccc2Cl)c1C(=O)OCC(=O)NCc1ccco1 | i[1.46 µM] | -6.7% | -19.1% | 17.8µM* | 0.3% | -15.4%
COc1ccc(Cn2c(-c3ccc(OC)cc3)n[nH]c2=S)cc1 | -1.1% | -3.9% | -0.4%[46.1 µM] | -5.8% | ? | -19.3%
COC(=O)c1cc(Cl)c(NC(=O)/C=C/c2ccc(Cl)cc2Cl)cc1OC | -20.7% | -26.7% | ? | 8.9% | ? | -19.3%
O=C(CCN1C(=O)S/C(=C\c2ccc(Cl)cc2)C1=O)Nc1ccc(C(=O)O)cc1 | -5.2% | -5.6% | -3.2% | -22.3% | -1.8% | -5.1%
O=C1CCCC2=C1C(c1ccncc1)c1c(nc(SCc3ccccc3Cl)[nH]c1=O)N2 (configuration not stated) | · | -26.1% | 10µM* | 1.6% | ? | -6.3%

Screens (PubChem)
